Reference: PubChem BioAssay AID1159580 (chemical genetic matrix, 2015)
“And” between values parts separate entries of the source, which are not always exact repeats. Equal values may be shown once. Out of some 5,500 compounds screened, about 2,000 (36%) were called active. Roughly 18% stayed inconclusive and do not appear here. No stated cut-off is given here; in the data, active means normalized growth mostly below about 0.91 (no sharp cut-off); inconclusive means no clear call, values can overlap the other calls; inactive means mostly above about 0.92. This is one part of the list.

Assay: chemical genetic growth profiling, strain panel (AID 1159580);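 further: tested at 20 µM; growth read once vehicle control cultures reached saturation at 30 °C; 1 = growth at the plate median or of vehicle wells; lower values mean less growth of the strain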
Settings: growth OD

Measured: normalized growth

NC1CC1c1ccccc1 (stereo not drawn)
inactive: S. cerevisiae deletion strains, locus YAL013W, strain DEP1, active compounds read low 1.02 | S. cerevisiae deletion strains, locus YAL040C, strain CLN3, active compounds read low 0.989 | S. cerevisiae deletion strains, locus YBR021W, strain FUR4, active compounds read low 1.02 | S. cerevisiae deletion strains, locus YBR229C, strain ROT2, active compounds read low 1.02 | S. cerevisiae deletion strains, locus YCL029C, strain bik1, active compounds read low 0.985 | S. cerevisiae deletion strains, locus YCL061C, strain MRC1 (second series), active compounds read low 1.01 | S. cerevisiae deletion strains, locus YDL035C, strain GPR1, active compounds read low 1.02 | S. cerevisiae deletion strains, locus YDL074C, strain BRE1, active compounds read low 1.05 | S. cerevisiae deletion strains, locus YDL101C, strain DUN1, active compounds read low 1.03 | S. cerevisiae deletion strains, locus YDL134C, strain PPH21, active compounds read low 1.02 | S. cerevisiae deletion strains, locus YDL185W, strain tfp1, active compounds read low 0.989 | S. cerevisiae deletion strains, locus YDL192W, strain arf1, active compounds read low 0.988 | S. cerevisiae deletion strains, locus YDR101C, strain arx1, active compounds read low 0.976 | S. cerevisiae deletion strains, locus YDR150W, strain NUM1, active compounds read low 1.02 | S. cerevisiae deletion strains, locus YDR162C, strain NBP2, active compounds read low 1.03 | S. cerevisiae deletion strains, locus YDR318W, strain mcm21, active compounds read low 0.979 | S. cerevisiae deletion strains, locus YDR363W, strain ESC2, active compounds read low 0.946 | S. cerevisiae deletion strains, locus YDR388W, active compounds read low 0.981 | S. cerevisiae deletion strains, locus YDR502C, strain sam2, active compounds read low 0.995 | S. cerevisiae deletion strains, locus YEL061C, strain CIN8, active compounds read low 1.01 | S. cerevisiae deletion strains, locus YER002W, strain NOP16, active compounds read low 1.02 | S. cerevisiae deletion strains, locus YER110C, active compounds read low 0.981 | S. cerevisiae deletion strains, locus YER155C, strain BEM2, active compounds read low 1.01 | S. cerevisiae deletion strains, locus YER167W, strain BCK2, active compounds read low 1.01 | S. cerevisiae deletion strains, locus YGL078C, strain dbp3, active compounds read low 0.988 | S. cerevisiae deletion strains, locus YGL086W, strain mad1, active compounds read low 0.975 | S. cerevisiae deletion strains, locus YGL248W, strain PDE1, active compounds read low 1.03 | S. cerevisiae deletion strains, locus YGR078C, strain PAC10, active compounds read low 1.02 | S. cerevisiae deletion strains, locus YGR135W, strain pre9, active compounds read low 0.994 | S. cerevisiae deletion strains, locus YGR229C, strain SMI1, active compounds read low 1.02 | S. cerevisiae deletion strains, locus YGR252W, strain gcn5, active compounds read low 0.922 | S. cerevisiae deletion strains, locus YHR030C, strain SLT2, active compounds read low 1.01 | S. cerevisiae deletion strains, locus YHR079C, strain IRE1 (second series), active compounds read low 0.981 | S. cerevisiae deletion strains, locus YHR094C, strain hxt1, active compounds read low 0.99 | S. cerevisiae deletion strains, locus YHR129C, strain ARP1, active compounds read low 1.02 | S. cerevisiae deletion strains, locus YHR200W, strain rpn10, active compounds read low 0.991 | S. cerevisiae deletion strains, locus YIL066C, strain RNR3, active compounds read low 1.02 | S. cerevisiae deletion strains, locus YIL073C, strain SPO22, active compounds read low 0.972 | S. cerevisiae deletion strains, locus YIL125W, strain kgd1, active compounds read low 0.987 | S. cerevisiae deletion strains, locus YIR030C, strain dcg1, active compounds read low 0.993 | S. cerevisiae deletion strains, locus YJL095W, strain BCK1, active compounds read low 1.03 | S. cerevisiae deletion strains, locus YJL134W, strain LCB3, active compounds read low 1.02 | S. cerevisiae deletion strains, locus YJL168C, strain set2, active compounds read low 0.988 | S. cerevisiae deletion strains, locus YJL187C, strain SWE1 (second series), active compounds read low 1.02 | S. cerevisiae deletion strains, locus YJR043C, strain POL32, active compounds read low 0.992 | S. cerevisiae deletion strains, locus YJR075W, strain HOC1, active compounds read low 1.01 and 1.03 | S. cerevisiae deletion strains, locus YKL009W, strain mrt4, active compounds read low 1.01 | S. cerevisiae deletion strains, locus YKL068W, active compounds read low 0.997 | S. cerevisiae deletion strains, locus YKL085W, strain MDH1 (second series), active compounds read low 1.03 | S. cerevisiae deletion strains, locus YKL085W, strain MDH1, active compounds read low 1.03 | S. cerevisiae deletion strains, locus YKL190W, strain CNB1, active compounds read low 1.02 | S. cerevisiae deletion strains, locus YKR001C, strain vps1, active compounds read low 0.987 | S. cerevisiae deletion strains, locus YLR039C, strain RIC1, active compounds read low 1.06 | S. cerevisiae deletion strains, locus YLR058C, strain SHM2, active compounds read low 1.02 | S. cerevisiae deletion strains, locus YLR102C, strain apc9, active compounds read low 0.996 | S. cerevisiae deletion strains, locus YLR262C, strain YPT6, active compounds read low 1.05 | S. cerevisiae deletion strains, locus YLR268W, strain sec22, active compounds read low 0.989 | S. cerevisiae deletion strains, locus YLR330W, strain CHS5, active compounds read low 1.01 | S. cerevisiae deletion strains, locus YLR342W, strain FKS1 (second series), active compounds read low 0.994 | S. cerevisiae deletion strains, locus YLR371W, strain rom2, active compounds read low 0.984 | S. cerevisiae deletion strains, locus YLR418C, strain cdc73, active compounds read low 0.992 | S. cerevisiae deletion strains, locus YML016C, strain PPZ1, active compounds read low 1.03 | S. cerevisiae deletion strains, locus YML032C, strain rad52, active compounds read low 0.975 | S. cerevisiae deletion strains, locus YML124C, strain tub3, active compounds read low 0.997 | S. cerevisiae deletion strains, locus YMR078C, strain ctf18, active compounds read low 0.981 | S. cerevisiae deletion strains, locus YMR223W, strain ubp8, active compounds read low 0.972 | S. cerevisiae deletion strains, locus YMR263W, strain SAP30, active compounds read low 1.03 | S. cerevisiae deletion strains, locus YMR307W, strain GAS1, active compounds read low 0.976 and 1.01 | S. cerevisiae deletion strains, locus YNL067W, strain RPL9B, active compounds read low 1.03 | S. cerevisiae deletion strains, locus YNL128W, strain TEP1, active compounds read low 1.03 | S. cerevisiae deletion strains, locus YNL153C, strain GIM3, active compounds read low 1.03 and 0.972 | S. cerevisiae deletion strains, locus YNL175C, strain NOP13, active compounds read low 0.999 | S. cerevisiae deletion strains, locus YNL197C, strain WHI3, active compounds read low 1.01 | S. cerevisiae deletion strains, locus YNL224C, strain SQS1, active compounds read low 1 | S. cerevisiae deletion strains, locus YNL233W, strain BNI4, active compounds read low 1.02 | S. cerevisiae deletion strains, locus YNL250W, strain rad50, active compounds read low 1.01 | S. cerevisiae deletion strains, locus YNL271C, strain bni1, active compounds read low 0.978 | S. cerevisiae deletion strains, locus YNL298W, strain CLA4, active compounds read low 0.996 | S. cerevisiae deletion strains, locus YNL307C, strain MCK1, active compounds read low 0.979 | S. cerevisiae deletion strains, locus YNL322C, strain KRE1, active compounds read low 1.02 | S. cerevisiae deletion strains, locus YNR052C, strain pop2, active compounds read low 0.968 | S. cerevisiae deletion strains, locus YOL006C, strain TOP1, active compounds read low 1.09 | S. cerevisiae deletion strains, locus YOL147C, strain pex11, active compounds read low 0.989 | S. cerevisiae deletion strains, locus YOR061W, strain CKA2, active compounds read low 1.02 | S. cerevisiae deletion strains, locus YOR069W, strain VPS5, active compounds read low 1.01 | S. cerevisiae deletion strains, locus YOR083W, strain WHI5 (second series), active compounds read low 1 | S. cerevisiae deletion strains, locus YOR136W, strain idh2, active compounds read low 0.981 | S. cerevisiae deletion strains, locus YOR144C, strain elg1, active compounds read low 0.984 | S. cerevisiae deletion strains, locus YOR184W, strain ser1, active compounds read low 0.976 | S. cerevisiae deletion strains, locus YOR316C, strain cot1, active compounds read low 0.992 | S. cerevisiae deletion strains, locus YPL055C, strain LGE1, active compounds read low 1.06 and 0.992 | S. cerevisiae deletion strains, locus YPL241C, strain CIN2, active compounds read low 1.02 | S. cerevisiae deletion strains, locus YPR119W, strain clb2, active compounds read low 0.994 | S. cerevisiae deletion strains, locus YPR141C, strain kar3, active compounds read low 0.99 | S. cerevisiae deletion strains, locus YPR163C, strain tif3, active compounds read low 0.988 | S. cerevisiae deletion strains, locus YPR167C, strain met16, active compounds read low 0.985 | S. cerevisiae deletion strains, strain wtn01, active compounds read low 0.988 | S. cerevisiae strains, strain wild type, active compounds read low 1.01
